Inconclusive results are not listed. Active and inactive are the calls of the source. Unless noted, calls follow the shape of the full dose curve.
Tests used:
[1] = qHTS for Inhibitors of the Functional Ribonucleoprotein Complex (vRNP) of Lassa (LASV) Arenavirus: LASV Primary Screen - GLuc reporter signal (AID 1347082; calls by dose curve; tested in HEK293 reporter line; also: % is scaled to controls: 0 for no effect and ±100 for the full control effect; nearly all actives have a fitted effect of over 60% in size)
[2] = qHTS for Inhibitors of the Functional Ribonucleoprotein Complex (vRNP) of Lassa (LASV) Arenavirus: Viability assay - alamar blue signal for LASV Primary Screen (AID 1347083; calls by dose curve; tested in HEK293 reporter line; also: % is scaled to controls: 0 for no effect and ±100 for the full control effect; nearly all actives have a fitted effect of over 80% in size)
[3] = qHTS for Inhibitors of the Functional Ribonucleoprotein Complex (vRNP) of Lymphocytic Choriomeningitis Arenaviruses (LCMV): Viability assay - alamar blue signal for LCMV Primary Screen (AID 1347085; calls by dose curve; tested in HEK293 reporter line; also: % is scaled to controls: 0 for no effect and ±100 for the full control effect; nearly all actives have a fitted effect of over 80% in size)
[4] = molecular target: Nucleoprotein (Lymphocytic choriomeningitis virus (strain Armstrong)) (UniProt P09992); experiment: qHTS for Inhibitors of the Functional Ribonucleoprotein Complex (vRNP) of Lymphocytic Choriomeningitis Arenaviruses (LCMV): LCMV Primary Screen - GLuc reporter signal (AID 1347086); also: % is scaled to controls: 0 for no effect and ±100 for the full control effect; nearly all actives have a fitted effect of over 70% in size
Chain of Nucleoprotein (Lymphocytic choriomeningitis virus (strain Armstrong)) (P09992 whole entry, looked up): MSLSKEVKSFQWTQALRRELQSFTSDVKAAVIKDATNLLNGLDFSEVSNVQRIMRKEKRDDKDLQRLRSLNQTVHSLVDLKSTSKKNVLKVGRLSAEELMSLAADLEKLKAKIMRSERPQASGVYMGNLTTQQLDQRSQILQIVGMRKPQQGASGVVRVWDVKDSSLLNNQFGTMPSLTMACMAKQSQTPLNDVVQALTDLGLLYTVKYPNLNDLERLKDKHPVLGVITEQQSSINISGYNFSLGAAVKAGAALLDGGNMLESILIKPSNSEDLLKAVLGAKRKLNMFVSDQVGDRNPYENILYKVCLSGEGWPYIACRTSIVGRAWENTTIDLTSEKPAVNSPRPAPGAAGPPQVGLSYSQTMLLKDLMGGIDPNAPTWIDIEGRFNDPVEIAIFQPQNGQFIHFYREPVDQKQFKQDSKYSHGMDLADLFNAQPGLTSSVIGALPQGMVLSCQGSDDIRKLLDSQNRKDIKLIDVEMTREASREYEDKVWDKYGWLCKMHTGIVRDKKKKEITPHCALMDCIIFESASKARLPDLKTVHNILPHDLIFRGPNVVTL

[5] = Primary qHTS for inhibitors of SARS-S pseudo-typed particle cell entry (AID 1479145); also: nearly all actives have a fitted effect of over 45% in size; as to activity change, negative = inhibition: % is scaled to controls: 0 for no effect and ±100 for the full control effect
[6] = Primary qHTS for Huh7 cytotoxicity: counterscreen for inhibitors of MERS-S pseudotyped particle cell entry (AID 1479147); conditions: outcome: dose series up to 57.1 µM unless noted
[7] = Primary qHTS for inhibitors of MERS-S pseudo-typed particle cell entry (AID 1479149); also: nearly all actives have a fitted effect of over 60% in size; as to activity change, negative = inhibition: % is scaled to controls: 0 for no effect and ±100 for the full control effect
[8] = Primary qHTS for Vero E6 cytotoxicity: counterscreen for inhibitors of SARS-S pseudo-typed particle cell entry (AID 1479150); conditions: outcome: dose series up to 57.1 µM unless noted
[9] = Cytotoxicity counterscreen for inhibitors of SARS-CoV-2 cell entry (AID 1645845); also: nearly all actives have a fitted effect of over 50% in size
Procedure, shortened: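 ATP-content luminescence (ATPLite 1step, 15 min RT) read after 48 h compound exposure of Expi293F cells stably expressing human ACE2; normalized to cells-only wells and media-only wells.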

[10] = Primary qHTS to identify inhibitors of SARS-CoV-2 cell entry (AID 1645846); also: nearly all actives have a fitted effect of over 45% in size
Procedure, shortened: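 Luminescence readout (Bright-Glo luciferase) 48 h after pseudoparticle addition. HEK293-ACE2 cells, 1500/well; compound pre-incubation 1 h; Normalized to spike PP and bald PP.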

[11] = Inducers of the Endoplasmic Reticulum Stress Response (ERSR) in human glioma: Validation (AID 504836; active = well fitted curve in the direction sought with a large enough effect; also: 0% is about no effect)
Procedure, shortened: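 ERSR induction read as luciferase luminescence (Bright-Glo, 10 min at room temperature) in stably transfected human U87-MG glioma cells exposed to compounds for 16 h, using GRP78 as sensor.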

[12] = activity change, negative = inhibition: at 57.1 µM (top of the series) unless noted

C[C@]12CCC(=O)C[C@@H]1CC[C@@H]1[C@@H]2CC[C@]2(C)C=CC[C@@H]12
-21.9%: activity change, negative = inhibition [10, 12]
inactive: Potency [1] | Potency [2] | Potency [3] | Potency [4] | Potency [5] | outcome [6] | Potency [7] | outcome [8] | Potency [9]

CC(=O)O[C@H]1C[C@@H]2CC[C@H]3[C@H]4C[C@H]([N+]5(C)CCCCC5)[C@@H](OC(C)=O)[C@@]4(C)CC[C@@H]3[C@@]2(C)C[C@H]1[N+]1(C)CCCCC1
-10.4%: activity change, negative = inhibition [10, 12]
inactive: Potency [1] | Potency [2] | Potency [3] | Potency [4] | Potency [5] | outcome [6] | Potency [7] | outcome [8] | Potency [9] | Potency [10, 12]

c1cc(CN2CCCNCCNCCCNCC2)ccc1CN1CCCNCCNCCCNCC1
-51.7%: activity change, negative = inhibition ([10]; SARS-CoV-2 pseudovirus cell entry assay, luminescence, at 57.1 µM (top of the series))
inactive: Potency [1] | Potency [2] | Potency [3] | Potency [4] | activity change, negative = inhibition [5] -15.1% [at 5.34 µM] | outcome [6] inactive [at 5.34 µM] | outcome [7] inactive [at 5.34 µM] | outcome [8] inactive [at 5.34 µM] | Potency [9]
-25.3%: activity change, negative = inhibition ([10]; SARS-CoV-2 pseudovirus cell entry assay, luminescence, at 5.25 µM (top of the series))

CO/N=C(\C(=O)N[C@@H]1C(=O)N2C(C(=O)O)=C(COC(C)=O)CS[C@H]12)c1csc(N)n1
inactive: outcome [11] | Potency [1] | Potency [2] | Potency [3] | Potency [4] | Potency [5] | outcome [6] | Potency [7] | outcome [8] | Potency [9] | Potency [10, 12]

CCCCCCCCCC(=O)O
inactive: Potency [1] | Potency [2] | Potency [3] | Potency [4] | Potency [5] | outcome [6] | Potency [7] | outcome [8] | Potency [9] | Potency [10, 12]

COc1ccc(CC2c3cc(OC)c(OC)cc3CC[N+]2(C)CCC(=O)OCCCCCOC(=O)CC[N+]2(C)CCc3cc(OC)c(OC)cc3C2Cc2ccc(OC)c(OC)c2)cc1OC (centres undefined)
inactive: activity change, negative = inhibition [1] -1.71% [at 11.5 µM] | activity change, negative = reduced viability [2] -21.5% [at 11.5 µM] | activity change, negative = lower viability [3] 2.32% [at 11.5 µM] | activity change, negative = inhibition [4] -0.768% [at 11.5 µM] | Potency [5] | outcome [6] | Potency [7] | Potency [9]

NCCCNCCCCNC(=O)C(O)NC(=O)CCCCCCN=C(N)N (centres undefined)
inactive: Potency [1] | Potency [2] | Potency [3] | Potency [4] | outcome [6] | Potency [7] | outcome [8] | Potency [9]

CC(CC=O)CCCC(C)(C)O (centres undefined)
-11.7%: activity change, negative = inhibition [10, 12]
inactive: Potency [1] | Potency [2] | Potency [3] | Potency [4] | Potency [5] | outcome [6] | Potency [7] | outcome [8] | Potency [9]

Reference: PubChem BioAssay (NCATS)
